Screening data: PubChem, several laboratories
eIF4H inh: inhibitors of RNA binding by human eIF4H. eIF4H fluorescence polarization binding assay. Q15056. inhibition, % at 35 µM. actives 0.94% (n = 290,000). AID 2012;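 further: calls also rest on retests at 20 µM and on dose response follow-up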
PABP FP inh: blocks human PABP binding to poly(A) RNA; P11940; fluorescence polarization; inhibition, % at 35 µM; actives 1% (n = 290,000);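 further: calls also rest on retests at 20 µM and on dose response follow-up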
eIF4E 4G PPI: blocks eIF4E binding to eIF4G; P63073+Q04637; TR-FRET eIF4E-eIF4GI(517-606) binding, 2 h; inhibition, % at 21.7 µM; actives 0.37% (n = 220,000);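 active means inhibition above about 30%, limit read from the data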;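 further: 0% = full FRET control wells and 100% = background wells lacking eIF4GI fragment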
Target sequence (P63073 whole entry, looked up, the tested form may be a part): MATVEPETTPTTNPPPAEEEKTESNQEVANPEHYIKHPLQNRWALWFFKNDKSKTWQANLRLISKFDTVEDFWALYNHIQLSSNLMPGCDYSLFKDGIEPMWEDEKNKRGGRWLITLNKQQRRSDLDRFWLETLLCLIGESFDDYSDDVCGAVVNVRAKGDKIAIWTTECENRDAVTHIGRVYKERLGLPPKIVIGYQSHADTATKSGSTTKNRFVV
Target sequence (Q04637 whole entry, looked up, the tested form may be a part): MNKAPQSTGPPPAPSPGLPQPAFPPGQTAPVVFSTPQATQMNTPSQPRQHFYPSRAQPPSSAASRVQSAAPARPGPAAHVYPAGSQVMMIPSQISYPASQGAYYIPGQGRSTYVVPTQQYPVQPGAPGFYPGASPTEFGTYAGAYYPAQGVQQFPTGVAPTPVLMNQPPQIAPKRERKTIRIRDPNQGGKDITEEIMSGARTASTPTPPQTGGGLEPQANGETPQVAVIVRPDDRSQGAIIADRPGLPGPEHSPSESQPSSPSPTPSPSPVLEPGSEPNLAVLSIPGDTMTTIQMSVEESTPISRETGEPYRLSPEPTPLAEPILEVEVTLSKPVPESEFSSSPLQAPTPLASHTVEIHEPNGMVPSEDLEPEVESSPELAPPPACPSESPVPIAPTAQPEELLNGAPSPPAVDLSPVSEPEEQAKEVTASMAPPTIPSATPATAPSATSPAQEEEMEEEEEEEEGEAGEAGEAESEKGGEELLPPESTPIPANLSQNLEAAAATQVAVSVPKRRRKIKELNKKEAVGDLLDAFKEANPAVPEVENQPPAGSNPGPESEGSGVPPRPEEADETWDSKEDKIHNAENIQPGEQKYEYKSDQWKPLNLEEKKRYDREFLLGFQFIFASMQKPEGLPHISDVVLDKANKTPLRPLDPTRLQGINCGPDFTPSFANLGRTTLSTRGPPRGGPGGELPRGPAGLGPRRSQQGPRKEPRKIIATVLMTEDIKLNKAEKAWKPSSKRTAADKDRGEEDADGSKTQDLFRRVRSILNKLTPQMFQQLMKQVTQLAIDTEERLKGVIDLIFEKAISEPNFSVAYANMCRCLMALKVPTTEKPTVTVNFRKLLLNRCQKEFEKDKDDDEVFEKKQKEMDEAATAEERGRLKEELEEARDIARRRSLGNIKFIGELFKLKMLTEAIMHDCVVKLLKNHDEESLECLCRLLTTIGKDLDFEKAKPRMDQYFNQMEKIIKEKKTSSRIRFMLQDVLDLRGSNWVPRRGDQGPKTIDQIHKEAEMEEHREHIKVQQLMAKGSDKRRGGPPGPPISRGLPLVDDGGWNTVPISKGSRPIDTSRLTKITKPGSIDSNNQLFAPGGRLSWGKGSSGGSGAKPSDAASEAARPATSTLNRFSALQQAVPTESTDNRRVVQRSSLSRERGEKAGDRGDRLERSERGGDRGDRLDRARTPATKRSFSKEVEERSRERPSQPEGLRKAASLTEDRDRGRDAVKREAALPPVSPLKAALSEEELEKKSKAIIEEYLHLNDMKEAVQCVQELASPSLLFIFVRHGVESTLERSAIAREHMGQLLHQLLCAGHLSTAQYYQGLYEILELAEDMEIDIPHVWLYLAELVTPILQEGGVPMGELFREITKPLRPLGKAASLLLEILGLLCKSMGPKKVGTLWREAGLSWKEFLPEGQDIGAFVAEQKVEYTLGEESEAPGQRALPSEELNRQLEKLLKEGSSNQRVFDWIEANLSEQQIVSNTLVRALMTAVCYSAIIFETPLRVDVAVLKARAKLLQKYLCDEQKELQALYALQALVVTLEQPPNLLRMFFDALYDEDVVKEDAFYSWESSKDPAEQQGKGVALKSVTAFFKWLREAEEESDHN
PABP1 MLLE inh: inhibitors of microRNA-mediated deadenylation, human PABP1 MLLE binding; GST-MLLE / FITC-PAM2 fluorescence polarization; inhibition, % at 20 µM; actives 0.36% (n = 360,000); AID 588489; in the data active means inhibition above about 35%, passing the limit was not always enough;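 further: plate controls were DMSO wells with GST-MLLE for no effect and wells lacking GST-MLLE protein for full effect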
PERK inhibitor: human PERK inhibition, primary cell-based screen. Q9NZJ5. CHO PERK-DD fusion, SEAP luminescence translation reporter. inhibition, % at 5.6 µM. actives 0.17% (n = 220,000);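 active means inhibition above the mean inhibition of all tested compounds plus 3 SD, set separately per screening campaign, cut at about 2.9% in these data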;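 further: PERK kinase domain activated by AP20187 dimerizer at 100 nM; 0% = DMSO with dimerizer and 100% = rapamycin at 8.4 µM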
* hit, by the source's call; ? = inconclusive; . = not tested or not shown; + = active, no number. Only some compounds are listed: those with a hit (about 1.6% of all), similar ones and a draw of the others. Unless noted, how the calls were made is not given here.

SMILES | eIF4H inh | PABP FP inh | eIF4E 4G PPI | PABP1 MLLE inh | PERK inhibitor
CCCn1c(=O)c2sccc2n2c(CCCC(=O)NCc3cccnc3)nnc12 | -6 | 14 | . | 2 | .
COC(=O)c1c(NC(=O)c2cccc([N+](=O)[O-])c2)sc(C(N)=O)c1C | 63* | 28* | 0 | 5 | 2
O=C(O)CCC(=O)Nc1ccc2c(c1)Cc1cc(NC(=O)CCC(=O)O)ccc1-2 | 59* | 12 | . | 7 | .
Cc1cc(C)nc(Nc2nc(-c3ccccc3)cs2)n1 | -12 | -12 | . | 8 | .
N#C/C(=C\c1ccc(Sc2ccc(Cl)cc2)o1)c1nc2ccccc2[nH]1 | 58* | 100* | -1 | -45 | -1
Cc1ccc(-c2cc(-c3ccc(C)o3)nc(N)c2C#N)cc1 | ? | ? | 12 | -17 | 0
Cc1ccc(/C([O-])=C(/C(=S)NCc2ccco2)[n+]2ccccc2)cc1 | 76* | 84* | 6 | . | 2
COc1c(Cl)cc(-c2noc(C)c2C(=O)NC(C)C)cc1Cl | 4 | -3 | 42* | 9 | 0
COC(=O)c1ccc(Oc2nc(NC(C)C)nc(NC(C)C)n2)cc1 | 0 | -2 | 97* | -2 | -1
Nc1c(C(=O)Nc2ccccc2F)sc2nc(-c3cccnc3)ccc12 | -12 | 8 | -18 | 9 | -2
Cc1ccccc1OCC1CNC(=O)O1 (stereo not drawn) | -8 | -3 | 3 | 16 | 0
CCCCNCCCOc1cccc(Cl)c1 | -1 | -6 | 4 | 3 | 0
O=C1CC(=O)NC(SCC(=O)Nc2ccccc2[N+](=O)[O-])=N1 | 78* | 60* | . | 10 | .
CCN(CC)S(=O)(=O)c1cccc(NC(=O)COC(=O)/C=C/c2ccco2)c1 | 69* | 1 | 4 | 8 | 0
O=C(Cn1cncc1-c1ccc([N+](=O)[O-])cc1)Nc1ccccc1F | -8 | -11 | 6 | -40 | -1
O=C(Nc1ccccc1)c1ccc(NC(=O)C2CC2)cc1 | 5 | 10 | . | -3 | .
O=C(Oc1ccccc1)N1CCN(c2ccc(F)cc2)CC1 | 1 | 0 | 3 | 3 | -1
CCCN(Cc1ccccc1)C(=S)Nc1ccc(F)cc1 | -2 | -5 | -3 | -107 | 0
Cc1cc(C(=O)N/N=C2\CC(=O)CC(C)(C)C2)c2ccccc2n1 | 7 | -5 | -6 | 14 | 1
CCN1CCN(c2cc(N3CCN(C(=O)c4ccco4)CC3)c3c4c(onc24)-c2ccccc2C3=O)CC1 | 94* | 122* | . | 23 | .
C=CCNC(=S)Nc1ccc(F)cc1F | -5 | 1 | 3 | -10 | 1
O=C(O)CCCN1C(=O)/C(=C/c2ccncc2)SC1=S | -9 | -12 | 3 | 31 | 0
CC(C)Cn1c(N)c(C(=O)COC(=O)c2cc(-c3ccccc3)nc3ccccc23)c(=O)n(C)c1=O | -3 | -3 | -1 | -21 | 0
CN1C(=O)/C(=C/c2cc3c(cc2Br)OCO3)NC1=S | -7 | -5 | 3 | -92 | 0
C=CCC[C@@H](Cc1ccc(F)cc1)C(=O)OC[C@@H](Cc1ccccc1)NC(=O)[C@H](CC=C)CC(=O)NCCO | . | . | . | 1 | .
SMILES | eIF4H inh | PABP FP inh | eIF4E 4G PPI | PABP1 MLLE inh | PERK inhibitor
O=C(Nc1cccc(Cl)c1)N1CCN(C2c3ccccc3-c3ccccc32)CC1 | 4 | 6 | 6 | -5 | 0
CCN1C=C(Cc2ccccc2C)C2=C(C1)C(c1ccccc1C)C(C#N)=C(N)O2 (stereo not drawn) | 20 | 52* | -2 | -5 | -1
O=C(/C=C/c1ccccc1)c1cc(Br)ccc(=O)c1O | 83* | 44* | 8 | -70 | 1
CCC(CC)NC(=O)Nc1cccc(C)c1C | -4 | -7 | 2 | 1 | 0
O=C(NC(=S)Nc1ccccc1N1CCCCC1)c1ccco1 | 2 | 32 | -1 | 43* | 1
Cc1cc2cc(CNC(=O)c3cccc([N+](=O)[O-])c3)ccc2[nH]1 | 5 | 22 | -2 | 45* | 0
O=C1NC(=S)N(C(=O)c2ccc(F)cc2)/C1=C/c1ccccc1 | 72* | + | 7 | -130 | -1
O=C(c1ccc2c(=O)n(Cc3ccccc3)c(=S)[nH]c2c1)N1CCCC1 | -4 | -2 | . | -74 | .
Cc1ccc(-n2nnnc2SCn2nnc3ccccc3c2=O)cc1 | 1 | 0 | 6 | -20 | 0
COc1ccc(NC(=O)/C(C#N)=C/C=C/c2ccco2)cc1 | 78 | + | -1 | 14 | 1
COc1cc(/C=N/Nc2nc(-c3ccc(S(=O)(=O)N(C)C)cc3)cs2)ccc1O | -2 | -6 | 44* | -16 | -2
Cc1cnc(NC(=O)CSc2ncn(-c3ccccc3)n2)s1 | -5 | 20 | 5 | 16 | -1
NNC(=O)c1cc2c(ccc3ccccc32)o1 | 6 | 7 | 3 | -7 | 1
